# Experimental data as given in PubChem BioAssay (NCI).
# The panel holds about 83,000 compounds, 20% with a hit somewhere; the sample as a whole holds those more often.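 Treatment: one concentration, 48 hours, 96-well format. Scoring: percent growth, with anything below 10 considered active.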 Unmarked numbers belong to inactive results. Activity calls are given as the source filed them.
# Tested on: SK-OV-3 ovarian
# Assay: NCI-60 one-dose screen, 48 h (100 = growth as untreated, 0 = no growth, -100 = all killed)
# Settings: 10 µM unless noted
row,SMILES,growth [%]
1,CCN(CC)CCNCC(=O)Oc1ccc(/C=C/C(=O)CC(=O)/C=C/c2ccc(OC(=O)CNCCN(CC)CC)c(OC)c2)cc1OC,27.3
2,Cc1ccc2c(c1)C(=O)/C(=C\Nc1ccc(C(N)=O)cc1)C(O)O2 (configuration not stated),107
3,COc1cc(/C=C/C(=O)C(C(=O)/C=C/c2ccc(OC(=O)CCNc3nnc(C)s3)c(OC)c2)C(=O)CCNc2nnc(C)s2)ccc1OC(=O)CCNc1nnc(C)s1,45.4
4,[N-]=[N+]=NCc1cccc(/C(O)=C/C(=O)C(=O)O)c1,107
5,Clc1ccc(C2c3ccccc3-c3nccn32)c(Cl)c1 (configuration not stated),84.7
6,O=C(O)C1CCN(S(=O)(=O)c2ccc(-c3ccccc3)cc2)CC1,111
7,CSc1nc(N)c2c(n1)N(C)C=NS2(=O)=O,117
8,Cc1sc2nc(NCc3ccccc3)[nH]c(=O)c2c1C,50.8
9,Cc1cc(Br)c(C)cc1Br,92.7
10,O=C(/C=C(\Nc1ccccc1)c1ccccc1)c1cn(-c2ccc([N+](=O)[O-])cc2)nn1,106
11,COc1ccc(C2=NN(C=O)C(c3cccc(Nc4ccnc5cc(Cl)ccc45)c3)C2)cc1 (configuration not stated),20.6
12,COc1ccc(NS(=O)(=O)N2CCCCC2)cc1,99.6
13,C[C@H]1C(=O)N2c3ccccc3[C@@]3(O)C[C@@H](n4cnc5ccccc5c4=O)C(=O)N1[C@@H]23,104
14,COP(=O)(OC)C(c1ccccc1)(c1ccccc1)c1ccccc1,108
15,O=c1ccn(C2CC=C(CO)O2)c(=O)[nH]1 (configuration not stated),102
16,COc1ccc2c(c1)C(=Nc1cc(OC)c(OC)c(OC)c1)C(=O)N2,97.4
17,CC(=O)/C(=C/c1ccc(Cl)cc1)C(=O)c1ccccc1,101
18,Clc1ccc2nc(CI)c(CI)nc2c1,98.8
19,COc1cc(C2CC(C3C(=O)N(C)C(=O)N(C)C3=O)=NN2C=O)cc(OC)c1OC (configuration not stated),76.4
20,O=C(/C=C/c1ccc([N+](=O)[O-])cc1)c1ccc2c3c(cccc13)CC2,91.4
21,O=[N+]([O-])c1ccc2[nH]cc(-c3c4ccccc4cc4[nH]c5ccc([N+](=O)[O-])cc5c34)c2c1,64.4
22,O=Nc1c2cccnc2n2nnc3ccc(Cl)cc3c12,92.2

# Tested on: IGROV1 ovarian
# Assay: as above
# Settings: 10 µM unless noted
row,SMILES,growth
1,O=c1c2ccccc2c2nccn2c2cc(Cl)ccc12,61.7%
2,N#Cc1c(NC(=O)c2ccco2)[n+]([O-])c2cc(Cl)c(Cl)cc2[n+]1[O-],-12.2% (active)
3,CCOC(=O)N1CCC(N=C2CSc3nnc(-c4cc(C(F)(F)F)cc(C(F)(F)F)c4)n3N2)CC1,44.1%
4,Cn1c(N2N=C(c3ccc(Cl)cc3)CC2c2ccccc2)nc(-c2ccccc2)c(C#N)c1=O (configuration not stated),79%
5,CCSCC1CC(O)(c2ccccc2)C(c2ccccc2)C(c2ccc(Cl)cc2)O1 (configuration not stated),32.6%
6,N#Cc1ccc(-c2csc(Nc3ccc4nc5n(c(=O)c4c3)CCC5)n2)cc1,107%
7,CCCCNCCCN(CCCC)CCCNCCCC,99.5%
8,COc1cccc(/C=C2\Cc3ccccc3C2=O)c1,99.3%
9,C(#Cc1ccccc1C#Cc1ccccn1)c1ccc(OCCCCCCOc2ccc(C#Cc3ccccc3C#Cc3ccccn3)cc2)cc1,-48.8% (active)
10,CN(C)c1ccc(-c2nc3ncc(Br)cc3o2)cc1,17%
11,CCN(CC)CCNCC(=O)Oc1ccc(/C=C/C(=O)CC(=O)/C=C/c2ccc(OC(=O)CNCCN(CC)CC)c(OC)c2)cc1OC,-24.5% (active)
12,Clc1ccc(C2c3ccccc3-c3nccn32)c(Cl)c1 (configuration not stated),77.1%
13,CSc1nc(N)c2c(n1)N(C)C=NS2(=O)=O,119%
14,Cc1sc2nc(NCc3ccccc3)[nH]c(=O)c2c1C,67.9%
15,COc1ccc(C2=NN(C=O)C(c3cccc(Nc4ccnc5cc(Cl)ccc45)c3)C2)cc1 (configuration not stated),44.1%
16,O=c1ccn(C2CC=C(CO)O2)c(=O)[nH]1 (configuration not stated),86.2%
17,COc1ccc2c(c1)C(=Nc1cc(OC)c(OC)c(OC)c1)C(=O)N2,94.1%
18,CC(=O)/C(=C/c1ccc(Cl)cc1)C(=O)c1ccccc1,91.6%
19,COc1cc(C2CC(C3C(=O)N(C)C(=O)N(C)C3=O)=NN2C=O)cc(OC)c1OC (configuration not stated),110%
20,COc1ccc(CC(=O)Nc2nn3c(-c4cc(C(F)(F)F)cc(C(F)(F)F)c4)nnc3s2)cc1,59.9%
21,O=[N+]([O-])c1ccc2[nH]cc(-c3c4ccccc4cc4[nH]c5ccc([N+](=O)[O-])cc5c34)c2c1,18.7%

# Tested on: OVCAR-3 ovarian
# Assay: as above
# Settings: 10 µM unless noted
row,SMILES,growth
1,CN1CCN(c2nc3scc(-c4ccccc4)c3c(=O)[nH]2)CC1,102%
2,O=C(COc1cccc(/C=C2\Oc3ccc4ccccc4c3C2=O)c1)c1ccc([N+](=O)[O-])cc1,103%
3,CCCCCCCCCCN1CCC(N2CCCCC2)CC1,20.1%
4,Nc1nc2c(c(=O)[nH]1)C1(C(=O)Nc3ccccc31)c1c(nc(N)[nH]c1=O)N2,103%
5,O=c1c2ccccc2c2nccn2c2cc(Cl)ccc12,99.1%
6,N#Cc1c(NC(=O)c2ccco2)[n+]([O-])c2cc(Cl)c(Cl)cc2[n+]1[O-],109%
7,CCOC(=O)N1CCC(N=C2CSc3nnc(-c4cc(C(F)(F)F)cc(C(F)(F)F)c4)n3N2)CC1,28.5%
8,Cn1c(N2N=C(c3ccc(Cl)cc3)CC2c2ccccc2)nc(-c2ccccc2)c(C#N)c1=O (configuration not stated),71.7%
9,CCSCC1CC(O)(c2ccccc2)C(c2ccccc2)C(c2ccc(Cl)cc2)O1 (configuration not stated),-26.4% (active)
10,N#Cc1ccc(-c2csc(Nc3ccc4nc5n(c(=O)c4c3)CCC5)n2)cc1,116%
11,CCCCNCCCN(CCCC)CCCNCCCC,107%
12,COc1cccc(/C=C2\Cc3ccccc3C2=O)c1,110%
13,C(#Cc1ccccc1C#Cc1ccccn1)c1ccc(OCCCCCCOc2ccc(C#Cc3ccccc3C#Cc3ccccn3)cc2)cc1,35.5%
14,CN(C)c1ccc(-c2nc3ncc(Br)cc3o2)cc1,112%
15,Cc1ccc(S(=O)(=O)N2CCN(C(=O)CSc3nc4ccc(C)cc4[nH]3)CC2)cc1,111%
16,COC(=O)c1c(NC(=O)CSc2nnnn2-c2ccc(OC)cc2)sc(C)c1C,99.2%
17,CCN(CC)CCNCC(=O)Oc1ccc(/C=C/C(=O)CC(=O)/C=C/c2ccc(OC(=O)CNCCN(CC)CC)c(OC)c2)cc1OC,13.3%
18,Cc1ccc2c(c1)C(=O)/C(=C\Nc1ccc(C(N)=O)cc1)C(O)O2 (configuration not stated),84.6%
19,COc1cc(/C=C/C(=O)C(C(=O)/C=C/c2ccc(OC(=O)CCNc3nnc(C)s3)c(OC)c2)C(=O)CCNc2nnc(C)s2)ccc1OC(=O)CCNc1nnc(C)s1,2.15% (active)
20,[N-]=[N+]=NCc1cccc(/C(O)=C/C(=O)C(=O)O)c1,126%

row,SMILES,growth
1,Clc1ccc(C2c3ccccc3-c3nccn32)c(Cl)c1 (configuration not stated),55%
2,O=C(O)C1CCN(S(=O)(=O)c2ccc(-c3ccccc3)cc2)CC1,112%
3,CSc1nc(N)c2c(n1)N(C)C=NS2(=O)=O,122%
4,Cc1sc2nc(NCc3ccccc3)[nH]c(=O)c2c1C,40.7%
5,Cc1cc(Br)c(C)cc1Br,103%
6,O=C(/C=C(\Nc1ccccc1)c1ccccc1)c1cn(-c2ccc([N+](=O)[O-])cc2)nn1,112%
7,COc1ccc(C2=NN(C=O)C(c3cccc(Nc4ccnc5cc(Cl)ccc45)c3)C2)cc1 (configuration not stated),13.8%
8,COc1ccc(NS(=O)(=O)N2CCCCC2)cc1,107%
9,C[C@H]1C(=O)N2c3ccccc3[C@@]3(O)C[C@@H](n4cnc5ccccc5c4=O)C(=O)N1[C@@H]23,115%
10,COP(=O)(OC)C(c1ccccc1)(c1ccccc1)c1ccccc1,86.7%
11,O=c1ccn(C2CC=C(CO)O2)c(=O)[nH]1 (configuration not stated),107%
12,COc1ccc2c(c1)C(=Nc1cc(OC)c(OC)c(OC)c1)C(=O)N2,72.4%
13,CC(=O)/C(=C/c1ccc(Cl)cc1)C(=O)c1ccccc1,91.3%
14,Clc1ccc2nc(CI)c(CI)nc2c1,65.4%
15,COc1cc(C2CC(C3C(=O)N(C)C(=O)N(C)C3=O)=NN2C=O)cc(OC)c1OC (configuration not stated),107%
16,O=C(/C=C/c1ccc([N+](=O)[O-])cc1)c1ccc2c3c(cccc13)CC2,66.9%
17,COc1ccc(CC(=O)Nc2nn3c(-c4cc(C(F)(F)F)cc(C(F)(F)F)c4)nnc3s2)cc1,53.5%
18,O=[N+]([O-])c1ccc2[nH]cc(-c3c4ccccc4cc4[nH]c5ccc([N+](=O)[O-])cc5c34)c2c1,-7.76% (active)
19,O=Nc1c2cccnc2n2nnc3ccc(Cl)cc3c12,-29.5% (active)
